A selection: hits, their analogues and other compounds. The true share with any hit is near 14%.
Cycloheximide cs: counter-screen hit for Shiga toxin inhibitors, cycloheximide. cell reporter, cycloheximide protein synthesis inhibition counterscreen. max response, %. actives 12% (n = 300,000); in the data active = max response mostly above about 13%, no sharp cut-off; inactive = mostly below about 14%; note: read at 38.3 µM for the half of the compounds with a filed dose
Shiga toxin inh: blocks Shiga toxin action in Vero cells; inhibition, % at 38.7 µM; actives 9.2% (n = 290,000); Vero cells, Shiga toxin protein synthesis inhibition reporter; in the data active = inhibition mostly above about 28%, no sharp cut-off; inactive = mostly below about 43%
NS1 function inh: blocks influenza NS1 protein function; Potency, µM (series often up to 46.1 µM); actives 0.4% (n = 270,000); AID 2326; calls by dose curve; note: actives are rising curves; nearly all actives have a fitted effect of over 50% in size
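In this qHTS, NS1 from influenza A is expressed in budding yeast, where it slows growth. Cells are switched from glucose to 2% galactose medium (pH 6.0, -URA), treated with compound, and growth recovery is read at OD600.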
Giardia FBPA inh: blocks Giardia fructose-bisphosphate aldolase activity. Potency, µM (doses to about 59.6 µM), usual class: inhibitors. purified Giardia FBPA. A8B2U2. actives 0.71% (n = 290,000); note: nearly all actives have a fitted effect of over 55% in size
Target sequence (A8B2U2 whole entry, looked up): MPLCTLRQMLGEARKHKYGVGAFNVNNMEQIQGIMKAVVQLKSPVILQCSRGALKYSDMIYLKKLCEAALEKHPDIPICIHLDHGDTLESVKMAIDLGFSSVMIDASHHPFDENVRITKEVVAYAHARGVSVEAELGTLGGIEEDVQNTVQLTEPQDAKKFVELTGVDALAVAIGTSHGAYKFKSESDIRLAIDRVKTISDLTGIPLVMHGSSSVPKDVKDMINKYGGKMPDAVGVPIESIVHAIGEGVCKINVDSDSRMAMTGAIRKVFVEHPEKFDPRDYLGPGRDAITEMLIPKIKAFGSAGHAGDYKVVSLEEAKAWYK
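40 nM FBPA preincubated 10 min at RT with compound (up to 57.5 uM final), then substrate plus GAPDH/TPI/NAD/arsenate coupling and diaphorase/resazurin added. Fluorescence read after 20 min at RT, 525/598 nm.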
LmPK inhibitor: blocks Leishmania mexicana pyruvate kinase activity; Q27686; purified LmPK, Kinase-Glo ATP luminescence, 1 h; Potency, µM (series often up to 57.5 µM), usual class: inhibitors; actives 0.37% (n = 290,000); AID 1721
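Pyruvate kinase activity monitored as ATP production (luciferase luminescence). Conditions: 0.1 nM enzyme, 0.5 mM PEP, 0.1 mM ADP, 1 h, RT; normalized against uninhibited and no-enzyme wells.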
Large screens that a line does not name were inactive. Unless noted, calls come from the whole dose curve; as a rule, active = well fitted curve in the direction sought with a large enough effect; inconclusive = small, poorly fitted or top-dose-only effect, or another doubt; inactive = no such curve, though single readings can be large; an effect the other way counts as inactive or inconclusive.

CC(=O)N(c1nnc(-c2ccc(C)cc2)s1)C1CCCC1	Cycloheximide cs 28, Shiga toxin inh 26
COc1ccc(-n2ncc(N(C)n3cccc3)c(Cl)c2=O)cc1	Cycloheximide cs 28, Shiga toxin inh 87
COc1cccc(NC(=O)Nc2cc(C(=O)O)ccc2C)c1	none (no result: NS1 function inh)
Cc1cc(NC(=O)COC(=O)C2CC(=O)N(c3cccc(C)c3C)C2)no1 (stereo unspecified)	NS1 function inh inconclusive
COc1ccccc1C(=O)NC(=S)/C=C1/N(C)c2ccccc2C1(C)C	Cycloheximide cs 14
CC1(C(=O)N/N=C/c2ccccc2)CC1(Br)Br (stereo unspecified)	none
CN(C)CC(=O)c1ccc(-c2ccccc2)cc1	Cycloheximide cs 24
COc1ccc(Br)cc1C(=O)Nc1ccc(Cc2ccncc2)cc1	none
O=C(NCc1ccccc1)c1csc2c1CCCC2	none (no result: NS1 function inh)
C/C(=N\NC(=S)NC1CCCCC1)c1ccccc1	Cycloheximide cs 12
Cc1ccc(CNc2nc(C)cs2)cc1	Cycloheximide cs 40, Shiga toxin inh 75
Cc1cccc2sc(NC(=O)c3cc(S(=O)(=O)N(C)C)ccc3N3CCCC3)nc12	none
Nc1cccc(C(=O)Nc2ccc3nc(-c4cccnc4)[nH]c3c2)c1	NS1 function inh inconclusive
Cc1nn(CC(=O)Nc2cccc(C(F)(F)F)c2)c(=O)c2cccn12	none (no result: Giardia FBPA inh)
C=CCC(C)(O)c1ccsc1 (stereo unspecified)	none (no result: Cycloheximide cs, Shiga toxin inh, NS1 function inh, LmPK inhibitor)
CC1Oc2ccccc2N(CC(=O)Nc2ccc3c(c2)OCCO3)C1=O (stereo unspecified)	Cycloheximide cs 44
O=C(c1cccc(C(F)(F)F)c1)C1CCCN(C(=O)CN2CCCC2=O)C1 (stereo unspecified)	Cycloheximide cs 17.3
CC(C)(C)C(=O)[C@@H]1[C@@H]2C(=O)N(c3ccc4c(c3)OCCO4)C(=O)[C@@H]2C2c3ccccc3C=CN21 (stereo partly specified)	Cycloheximide cs 16, Giardia FBPA inh inconclusive
CSc1ccccc1NC(=O)c1cnc2scc(C)n2c1=O	Cycloheximide cs 25, Shiga toxin inh 28
CCC(=O)C1CCCN(C(=O)CCc2nnc(C3(c4ccc(Cl)cc4)CCC3)o2)C1 (stereo unspecified)	Cycloheximide cs 57, Shiga toxin inh 80 (no result: Giardia FBPA inh)
O=C1C2CCN(CC2)C1Cc1ccc(OCc2ccccc2)cc1 (stereo unspecified)	Cycloheximide cs 23
O=S(=O)(Nc1cccc(-c2ccc(N3CCCCCC3)nn2)c1)c1ccccc1Cl	Cycloheximide cs 33.6, Shiga toxin inh 57.7 (no result: Giardia FBPA inh)
O=c1cc(-c2ccccc2)oc2cccc(O)c12	none (no result: Cycloheximide cs, Shiga toxin inh, NS1 function inh, LmPK inhibitor)
COC(=O)CC1=COC(O)C2C(CO)=CC[C@@H]12 (stereo partly specified)	none (no result: Cycloheximide cs, Shiga toxin inh, NS1 function inh, LmPK inhibitor)
O=C1NN(c2ccccc2)C(=O)/C1=C/c1coc2ccccc2c1=O	Cycloheximide cs 81.1, Shiga toxin inh 54.1
C/C(=C\C(=O)Nc1nccs1)c1ccccc1	Cycloheximide cs 57, Shiga toxin inh 116
COc1cccc(NC(=S)N2CCC(c3ccc(C)cc3)C2)c1 (stereo unspecified)	Cycloheximide cs 30, Shiga toxin inh 82
CCCCCCC#CC1C=CC(OC(=O)OCC)C(COC(=O)OCC)O1 (stereo unspecified)	none (no result: Cycloheximide cs, Shiga toxin inh, NS1 function inh, LmPK inhibitor)
c1ccc(CCNCc2ccccc2)cc1	none
Cc1ccccc1CSc1nnc([C@@H]2CCCN2)o1	none
COc1ccc(OC)c(NC(=O)C2COc3ccccc3O2)c1 (stereo unspecified)	none
CCNc1ncc2nc(C)c(=O)n(CCc3ccccc3)c2n1	none (no result: Cycloheximide cs, Shiga toxin inh, NS1 function inh, LmPK inhibitor)
CCCOc1ccc(/C(O)=C2/C(=O)C(=O)N(CCCn3ccnc3)C2c2cccs2)cc1 (stereo unspecified)	Cycloheximide cs 15.7
COc1ccc(/C(N)=N/OC(=O)Cc2ccc(C)cc2)cc1	Cycloheximide cs 30, Shiga toxin inh 50
Cc1ccc(C(=O)Cc2nc3ccccc3[nH]2)cc1	Cycloheximide cs 35.8, Shiga toxin inh 64.5
COc1cccc2c1C(=O)c1c(O)c3c(c(O)c1C2=O)C[C@](O)(C(=O)CO)C[C@H]3O[C@@H]1C[C@H](N)[C@H](O)[C@H](C)O1	none (no result: Cycloheximide cs, Shiga toxin inh, NS1 function inh, LmPK inhibitor)
O=C(CSCc1ccccc1Cl)NNC(=S)Nc1ccccc1	Cycloheximide cs 11
Cc1nc(-c2cccc(NC(=O)c3cccs3)c2)cs1	Cycloheximide cs 16.5
Cc1ccc(CC(=O)O/N=C(\N)c2ccncc2)cc1	Cycloheximide cs 30 (no result: Giardia FBPA inh)
O=C(Cc1ccccc1)NNC(=O)Nc1ccc(Cl)c(Cl)c1	none
CCOC(=O)c1sc(N)nc1-c1ccccc1	none
CN1N=C(/C=C/c2ccccc2)CCC1=O	Cycloheximide cs 28.3, Shiga toxin inh 87.7 (no result: NS1 function inh)
CCc1cccc(NC(=S)Nc2cccc3ccccc23)c1	Cycloheximide cs 46.5
CCOc1ccc(NC(=O)c2ccccc2CO)cc1	Cycloheximide cs 31
Cc1ccc2oc(-c3cccc(NC(=O)C4CCCO4)c3)nc2c1 (stereo unspecified)	Cycloheximide cs 41, Shiga toxin inh 76
CC(=O)c1ccc(NC(=O)COC(=O)c2ccc(F)cc2F)cc1	Cycloheximide cs 12.7
CN(Cc1ccon1)C(=O)CCc1nnc(CCCCc2ccccc2)o1	none
c1ccc2nc3c(cc2c1)CCCCC3	Cycloheximide cs 29.7, Shiga toxin inh 44.1
COc1ccc(-c2c(O)c3c(OC)c4c(cc3oc2=O)OC(C)(C)CC4)cc1	none (no result: Cycloheximide cs, Shiga toxin inh, NS1 function inh, LmPK inhibitor)
CCCOc1ccc(/C(O)=C2/C(=O)C(=O)N(CCN(C)C)C2c2ccco2)cc1 (stereo unspecified)	Cycloheximide cs 37, Shiga toxin inh 74
Cc1nc(NC(=O)CSc2nnc(C3CC3)n2C)sc1C	none
O=C(CC(=O)Nc1ccccc1C(F)(F)F)Nc1ccccc1C(F)(F)F	none
Cc1nc2nc(SCC(=O)c3cccc([N+](=O)[O-])c3)[nH]c2cc1Br	Cycloheximide cs 31.4, Shiga toxin inh 29.8, NS1 function inh inconclusive
CC(C)CN(CC#N)CC(C)C	none (no result: Cycloheximide cs, Shiga toxin inh, Giardia FBPA inh, LmPK inhibitor)
c1ncc(-c2ccc3c(c2)OCO3)c(NCCc2cnc[nH]2)n1	none (no result: Cycloheximide cs, Shiga toxin inh, NS1 function inh, LmPK inhibitor)
CCOC(=O)N=Nc1c(O)n(Cc2ccccc2)c2ccccc12	Cycloheximide cs 29, Shiga toxin inh 46 (no result: NS1 function inh)
COc1ccc2nc(NC(=O)c3ccc(-n4nc(C)cc4C)cc3)sc2c1	none
C(=N\Nc1nncc2ccccc12)/c1ccccn1	Cycloheximide cs 32.8, Shiga toxin inh 56.5, LmPK inhibitor inconclusive
CSc1ncccc1-c1nc2ccccc2[nH]1	Cycloheximide cs 27.9
Clc1ccccc1CSc1ncn(-c2ccccc2)n1	Cycloheximide cs 42, Shiga toxin inh 70
O=C(Nc1ccc(Cl)cc1)OCCN1CCN(Cc2ccccc2)CCC1=O	Cycloheximide cs 34, Shiga toxin inh active (no result: NS1 function inh, LmPK inhibitor)
O=C(CS(=O)(=O)c1c[nH]c2ccccc12)Nc1ccc2c(c1)OCCO2	Cycloheximide cs 38, Shiga toxin inh 45, Giardia FBPA inh inconclusive
O=C(/C=C/c1ccccc1)NC(=S)Nc1ccc(CN2CCOCC2)cc1	none
Cc1cccc(C(=O)NC(=S)N2CCc3ccccc3C2)c1	none
